# Experimental data published in the supplement of paper PMC8047044.
# Structures can show the parent of a compound that is named as a salt.
# Test system: Neuro-2a
# Experiment: neurite formation score, plate-normalized to DMSO control mean 5.04 (score (0-8 scale)); higher = more or longer neurites
# Settings: 0.1 µM
# Experimental: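 Neuro-2a mouse neuroblastoma cells in PLL-coated 96-well plates were pre-treated for 1 h in DMEM(+) with each kinase inhibitor at 0.1 µM, then switched to serum-free DMEM(-) with inhibitor to induce neurite outgrowth and fixed about 2-3 h later. Three blinded observers scored neurite formation from 0 (no neurites) to 8 (long neurites on almost all cells).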
row,SMILES,neurite formation score
1,CCn1c2ccccc2c2cc(Nc3ccnc(NCCCN4CCOCC4)n3)ccc21,3.42
2,COc1nccc(-c2c(-c3ccc(F)cc3)ncn2C2CCC(O)CC2)n1 (stereo not given),5.25
3,COc1cc2ncnc(Oc3cccc(NC(=O)Nc4cc(C(C)(C)C(F)(F)F)on4)c3)c2cc1OC,4.71
4,O=C(NOC[C@H](O)CO)c1ccc(F)c(F)c1Nc1ccc(I)cc1F,4.71
5,C[C@H]1[C@H](C)CC[C@]2(C(=O)O)CC[C@]3(C)C(=CC[C@@H]4[C@@]5(C)C[C@@H](O)[C@H](O)[C@@](C)(CO)[C@@H]5CC[C@]43C)[C@H]12 [Asiatic acid],5.08
6,Clc1ccc(Nc2nnc(Cc3ccncc3)c3ccccc23)cc1 [Vatalanib (PTK787) 2HCl],3.71
7,O=C1NC(=NCc2cccs2)S/C1=C\c1ccc2ncccc2c1,4.25
8,COc1ccc(CNc2nc(N(CCO)CCO)nc3c2ncn3C(C)C)cc1,4.04
9,C=CC(=O)Nc1ccc2ncnc(Nc3ccc(OCc4cccc(F)c4)c(Cl)c3)c2c1,4.21
10,N=C(N)NC(=N)NCCc1ccccc1 [Phenformin HCl],4.76
11,CN(C)C/C=C/C(=O)Nc1cc2c(Nc3ccc(F)c(Cl)c3)ncnc2cc1O[C@H]1CCOC1 [Afatinib (BIBW2992)],4.54
12,C[C@H](Nc1ncnc2nc[nH]c12)c1cc2cccc(Cl)c2c(=O)n1-c1ccccc1,5.04
13,N#C/C(=C\c1ccc(O)c(O)c1)C(=O)NCc1ccccc1,4.58
14,Cc1cc(C)c(/C=C2\C(=O)Nc3ccccc32)[nH]1,5.25
15,O=C(Nc1cccc(Cl)c1)Nc1ncc(CCNc2ncnc3ccsc23)s1 [SNS-314 Mesylate],4.58
16,C[C@@H](Oc1cc(-c2cnn(C3CCNCC3)c2)cnc1N)c1c(Cl)ccc(F)c1Cl [(R)-Crizotinib],4.71
17,Cc1ccc2c(Nc3ccc(Cl)cc3)nccc2c1Nc1ncccc1-c1ncnc2nc[nH]c12 [B-Raf inhibitor 1],4.76
18,CC(C)n1nc(-c2cc3cc(O)ccc3[nH]2)c2c(N)ncnc21,4.76

row,SMILES,neurite formation score
1,COc1cc2ncnc(Nc3cccc(Cl)c3F)c2cc1OC(=O)N1CCN(C)C[C@H]1C,4.75
2,CO[C@H]1C[C@@H]2CC[C@@H](C)[C@@](O)(O2)C(=O)C(=O)N2CCCC[C@H]2C(=O)O[C@H]([C@H](C)C[C@@H]2CC[C@@H](O)[C@H](OC)C2)CC(=O)[C@H](C)/C=C(\C)[C@@H](O)[C@@H](OC)C(=O)[C@H](C)C[C@H](C)/C=C/C=C/C=C/1C [Rapamycin (Sirolimus)],5.54
3,CCOc1cc2ncc(C#N)c(Nc3ccc(F)c(Cl)c3)c2cc1NC(=O)/C=C/CN(C)C [Pelitinib (EKB-569)],4.38
4,O=c1cc(CN2CCOCC2)occ1OCCCCCSc1ccnc2cc(C(F)(F)F)ccc12,5.75
5,CCN(CC)CCCC(C)Nc1ccnc2cc(Cl)ccc12 (stereo not given) [Chloroquine diphosphate],4.58
6,COc1ccc(-c2nc(N3CCOCC3)c3sc(CN(C)c4ncc(C(=O)NO)cn4)cc3n2)cn1,3.58
7,"CN1CCN(c2ccc3nc(-c4c(N)c5c(F)cccc5[nH]c4=O)[nH]c3c2)CC1 [Dovitinib (TKI-258, CHIR-258)]",4.08
8,N#Cc1cccc(-c2c[nH]c3ncnc(N4CCOCC4)c23)c1,4.75
9,CS(=O)(=O)c1ccc(-c2cnc(N)c(C(=O)Nc3ccccc3)n2)cc1,3.04
10,c1cc(-c2cnn3cc(-c4ccc(OCCN5CCCCC5)cc4)cnc23)ccn1 [Dorsomorphin 2HCl],3.92
11,COc1cc2nccc(Oc3ccc(NC(=O)Nc4cc(C)on4)c(Cl)c3)c2cc1OC [Tivozanib (AV-951)],4.71
12,COc1ncc(-c2ccc3nccc(-c4ccnnc4)c3c2)cc1NS(=O)(=O)c1ccc(F)cc1F,4.92
13,CNC(=O)c1cc(Oc2ccc3nc(N[C@@H]4CCCC[C@H]4O)sc3c2)ccn1,4.75
14,NC(=O)c1ccc(-c2nc(-c3ccc4c(c3)OCCO4)c(-c3ccccn3)[nH]2)cc1,4.92
15,Cn1cc(-c2[nH]c3cc(NC(=O)[C@H](N)C4CCCCC4)cc4c3c2C=NNC4=O)cn1,4.25
16,COc1cc2nccc(Oc3ccc(NC(=O)Nc4ccc(F)cc4F)c(F)c3)c2cc1OC,4.38
17,O=C1NC(=O)[C@@H](c2cn3c4c(cccc24)CCC3)[C@@H]1c1c[nH]c2ccccc12 [Tivantinib (ARQ 197)],0.876
